# Measured values: PubChem BioAssay AID2315 (National Center for Advancing Translational Sciences (NCATS), 2010)
# Among all 290,000 compounds or so, about 27,000 (9.3%) were called active. The list comes from a sample in which actives are over-represented; it also holds similar structures and randomly drawn compounds. Values without a mark were called inactive. Cut-off read from the data, not from the text of the source: active = inhibition mostly above about 28% (no sharp cut-off); inactive = mostly below about 43%.
# Assay: A qHTS for Small Molecule Inhibitors of Shiga Toxin; note: 0% is about no effect
# Settings: Vero cells, Shiga toxin protein synthesis inhibition reporter; at 38.7 µM, stronger effect = higher value
row,SMILES,inhibition
1,CCc1cc(C(=O)c2ccc(OC)cc2)c(NC(=O)CN2CCN(C)CC2)s1,-6.04%
2,CCC(=O)Nc1ccc(S(=O)(=O)Nc2c(NC)c3ccccc3oc2=O)cc1,8.69%
3,CC(C)c1cc(C(=O)O)n[nH]1,15.7%
4,COc1ccc(NC(=O)C/C(C)=N/NC(=O)c2cnccn2)cc1Cl,45.4% (active)
5,N/C(=N\OC(=O)N1c2ccccc2Sc2ccccc21)c1ccc(Br)cc1,-3.87%
6,NNC(=O)c1ccc(Cl)cc1Cl,16.2%
7,COc1ccc(CCNS(=O)(=O)c2cccc3cccnc23)cc1OC,18.1%
8,COc1ccc(/C=C/C(=O)Nc2cccnc2)cc1OC,51.8% (active)
9,S=C(NCc1ccc(Cl)cc1)NC1CCCCC1,-6.42%
10,COc1cccc(OCCOc2cccc(/C=N/n3cnnc3)c2)c1,41.7% (active)
11,COc1cc(OC)cc(C(=O)N[C@H](C(=O)Nc2nc3ccccc3[nH]2)C(C)C)c1,-3.89%
12,Fc1ccc(-c2ccc(CNCc3ccccn3)o2)cc1Cl,2.57%
13,COc1ccccc1C(=O)NNC(=O)c1ccc(NC(=O)c2ccccc2)cc1,-13.9%
14,Cc1cccc2nc(CNc3ccc(F)cc3)cn12,66.5% (active)
15,COc1ccc(CC(=O)N/N=C(\C)c2ccccn2)cc1,-0.965%
16,O=C(Nc1ccc(CSc2ccccc2)cc1)c1ccc(CN2CCOCC2)cc1,7.03%
17,O=C(c1cc2ccccc2o1)N1CCN(c2cccc(C(F)(F)F)c2)CC1,-15.8%
18,Cc1cc(C)n(C(=O)CCNC(=O)c2ccccc2Cl)n1,-4.34%
19,O=C(NNC(=O)c1ccco1)Nc1ccccc1,8.84%
20,OCCCNc1nccc(-c2cc(Nc3cccc(Cl)c3)ncn2)n1,51.3% (active)

row,SMILES,inhibition
1,COc1cc(OC)cc(-c2nnc(SCC(=O)Nc3ccc(C(=O)O)cc3)s2)c1,-9.81%
2,COc1cccc(-c2nnc(N(C)C(=O)c3ccno3)s2)c1,30.2%
3,COc1ccc(CCC(C)N2CCc3ccccc3C2)cc1 (centres undefined),-6.15%
4,COc1ccc(-c2cn(-c3ccc(OC)cc3)c(=S)[nH]2)cc1,38.6%
5,CCn1c(CSc2nc(C)cc(C)n2)nnc1SCC(N)=O,-9.49%
6,O=C(c1ccc(S(=O)(=O)c2ccccc2)cc1)N1CCCCCC1,1.55%
7,COc1ccc(N2CCN(C(=O)c3ccccc3NC(=O)C3=C(C)OCCS3)CC2)cc1,-21.3%
8,COC(=O)C1CCN(C(=O)c2cc(=O)[nH]c3ccccc23)CC1,-11.7%
9,O=c1[nH]c2ccc(S(=O)(=O)N3CCCC3)cc2[nH]1,-12.3%
10,c1ccc2sc(C3CCCNC3)nc2c1 (centres undefined),69.9% (active)
11,Cc1occc1C(=O)Nc1nnc(-c2ccncc2)s1,28.4%
12,COc1ccc(-n2cnc3cc(NCc4ccco4)ccc32)cc1,66.3%
13,COc1ccc(C(=O)/C=C/c2cccnc2)c(OC)c1,0.985%
14,Nc1nonc1-n1nnc(C(=O)N/N=C\c2ccncc2)c1CN1CCCCC1,-10.8%
15,CC(C)(C)c1cc(C(=O)NCc2cccnc2)ccn1,-3.32%
16,Cc1ccc(-n2cc3ccc([N+](=O)[O-])cc3n2)cc1,57.1% (active)
17,CCOc1ccc(Br)cc1S(=O)(=O)Nc1ccc(C(=O)OC(C)C(=O)N(C)c2ccccc2)cc1 (centres undefined),-0.904%
18,COc1ccccc1OCCn1c(SCC(N)=O)nc2ccccc21,-12.1%
19,Cc1ccc(C(=O)N/C(=C\c2ccc(F)cc2)C(=O)NCCN2CCOCC2)cc1,-6.91%
20,COc1ccc(OCC(=O)Nc2ccc(NC(=O)c3ccco3)c(C)c2)cc1,19.3%

row,SMILES,inhibition
1,Cc1cc(C(=O)CSc2nc(N)cc(=O)[nH]2)c(C)n1-c1cccc(F)c1,3.21%
2,Cc1cc(C)nc(S/C=C/C(=O)c2ccccc2)n1,159% (active)
3,CCOC(=O)c1ccc2[nH]c3c(c2c1)CCCC3NC=O (centres undefined),90.9%
4,CCN(C(=O)CSc1nnc2ccccn12)C1CCS(=O)(=O)C1 (centres undefined),-8.56%
5,COc1cccc(NC(=O)N2C3CCCC2CC(NC(C)=O)C3)c1 (centres undefined),-2.41%
6,S=C(NCCCc1ccccc1)Nc1ccc(Br)cc1,0.943%
7,C=CCn1c(SCC(N)=O)nnc1-c1cc2c(s1)CCC(CC)C2 (centres undefined),76.9% (active)
8,COc1cccc(/C=N/NC(=O)c2[nH]nc3c2CCc2ccccc2-3)c1O,12.7%
9,Cc1cc(C)c(C#N)c(Nc2cccc(Br)c2)n1,-8.95%
10,O=C(CC1CCCCC1)NCc1ccccc1,107% (active)
11,O=C(Cc1cccs1)NCc1cccc(C(F)(F)F)c1,61.9% (active)
12,CCOCCCN(C)C1CCN(C(=O)c2oc3ccccc3c2NC(=O)Cc2cccc([N+](=O)[O-])c2)CC1,18.7%
13,COc1ccc(-c2n[nH]c(C)c2-c2ccccc2OC)c(O)c1,13.4%
14,COc1cccc(-n2c(SCC(=O)c3c[nH]c4ccccc34)nc3ccccc3c2=O)c1,-9.99%
15,COc1ccccc1-c1cnn2c(N3CCOCC3)cc(C)nc12,87.6% (active)
16,NC(=O)CSc1nnc(NC(=O)c2ccc(Br)o2)s1,15.2%
17,Cc1cc(S(=O)(=O)NCc2ccccn2)c(Cl)cc1Cl,-4.73%
18,Cc1cc(C(=O)CSc2nc(N)cc(=O)[nH]2)c(C)n1Cc1ccco1,-5.79%
19,CC(=O)N1CCN(CC(C)(C)NS(=O)(=O)c2ccc(C)cc2)CC1,-4.99%
